Screening results deposited in PubChem by several laboratories.
PAX8 inh HTS – inhibitors of PAX8 transcriptional activity in RMG-I cells | RMG-I TPO-luciferase reporter, SteadyGlo, 24 h | inhibition, % at 12.6 µM | 360,000 compounds, 1.2% hits;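 active = mean replicate inhibition at least 60% with every replicate also reaching 60%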;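 note: luciferase light reporting Pax8 driven TPO promoter activity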
TROY signal inh – blocks TROY-dependent signaling in reporter cells. Q293 LMP1-TROYcd NF-kB luciferase reporter, 4 h. inhibition, % at 10 µM. 360,000 compounds, 0.98% hits. AID 1347056;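 active = compounds whose plate-normalised and pattern-corrected inhibition of the luciferase reporter signal at the single screening dose is 50% or more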
EBV LMP1 NFkB – inhibitors of Epstein-Barr LMP1-induced NF-kappaB reporter; LMP1-induced NF-kappaB luciferase reporter cells, luminescence; inhibition, % at 12.5 µM; 350,000 compounds, 0.69% hits; AID 504558; in the data active = inhibition above about 41%
TWEAK Fn14 block – inhibitors of TWEAK-Fn14 interaction signaling. TWEAK-stimulated Fn14 reporter cells, luciferase luminescence, 8 h. inhibition, % at 10 µM. 360,000 compounds, 2% hits. AID 1159606; in the data active = inhibition above about 50%
LGR2 antag – Drosophila LGR2 receptor signaling inhibition; HEK293 LGR2, CRE-luciferase, bursicon-stimulated, 4 h; 380,000 compounds, 0.35% hits; inhibition, % at 9.99 µM;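 active = drop in luminescence signal, shown as inhibition above about 50% in the replicate tests, limit read from the data, passing the limit was not always enough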;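 note: agonist challenge used bursicon conditioned medium at about half maximal strength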
EWS-Fli block – EWS/Fli transcriptional activity inhibition; A673 NR0B1-luciferase reporter, viability-normalised; inhibition, % at 12.6 µM; 350,000 compounds, 0.67% hits;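 active = mean inhibition of at least 50% after viability correction, with every replicate also passing that limit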;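 note: firefly luciferase signal divided by Alamar Blue viability fluorescence both relative to DMSO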
A number is an active result; i = inactive; ? = inconclusive; nt = no result given; ! = not active in a repeat. This is a sample that favours compounds with a hit; in the whole collection about 3.2% have one here.

SMILES	PAX8 inh HTS	TROY signal inh	EBV LMP1 NFkB	TWEAK Fn14 block	LGR2 antag	EWS-Fli block
COCC(=O)Nc1ccc2c(c1)C(=O)N(C)C[C@H](OC)[C@H](C)CN(C(=O)c1ccccc1F)[C@H](C)CO2	i	nt	nt	nt	i	i
CC(=O)c1c(NCCc2ccccc2)nc(=S)n(-c2ccccc2)c1C	i	i	i	i	71	i
CN(C(=O)CSc1cccc[n+]1[O-])c1ccccc1	i	i	i	i	i	i
Cc1ccc(S(=O)(=O)N(C)C[C@H]2OCc3cnnn3CCCC(=O)N([C@@H](C)CO)C[C@H]2C)cc1	62!	i	i	i	i	i
Cc1noc(C)c1NC(=O)N(C)C[C@@H]1Oc2c(NC(=O)c3ccncc3)cccc2C(=O)N([C@@H](C)CO)C[C@@H]1C	nt	nt	nt	nt	i	i
COc1ccc(-c2cn3ccccc3n2)cc1OC	nt	i	i	i	nt	nt
COC(=O)C[C@@H]1CC[C@H]2[C@H](COc3ccc(NS(=O)(=O)c4cccc(F)c4)cc3C(=O)N2C)O1	i	nt	nt	nt	i	i
Cc1ccc(S(=O)(=O)Nc2ccc3c(c2)C(=O)N([C@H](C)CO)C[C@H](C)[C@@H](CN(C)S(=O)(=O)c2ccc(F)cc2)OCCCC[C@H](C)O3)cc1	86	nt	nt	nt	i	i
C[C@@H](O)C#Cc1ccc2c(c1)O[C@H](CN(C)C(=O)CC1CC1)[C@@H](C)CN([C@@H](C)CO)S2(=O)=O	nt	nt	nt	nt	i	i
Cc1ccc(/C=C/C(=O)C2C(=O)c3ccccc3C2=O)cc1	nt	i	47	i	i	nt
Cc1ccc(C(=O)Nc2ccc3ccccc3c2)cc1	i	54	i	87	nt	?
COCCNC(=O)C[C@@H]1C[C@H]2c3cc(NS(=O)(=O)c4ccc(F)cc4)ccc3O[C@H]2[C@H](CO)O1	i	nt	nt	nt	i	i
Cc1c(C(=O)NCc2ccc3c(c2)OCO3)oc2ccc(S(=O)(=O)N3CCCCC3)cc12	nt	i	i	59.1	nt	nt
O=C(NCc1ccccc1)c1cccc2c(-c3ccc(F)c(F)c3)coc12	nt	i	nt	i	nt	nt
CN1CCN(C(=O)C[C@@H]2CC[C@@H]3[C@H](COC[C@@H](O)CN3CC3CCCC3)O2)CC1	i	nt	nt	nt	i	nt
Cc1cccc(N2CCN(C(=O)C3CCN(c4ncnc5c4nc4n5CCCCC4)CC3)CC2C)c1 (stereo not given)	i	52	i	51	i	nt
CCCCC(=NCCc1c(C)[nH]c2ccc(OC)cc12)C1=C(O)CC(c2ccccc2)CC1=O (stereo not given)	i	i	i	i	i	55
COc1ccc(S(=O)(=O)N(C)C[C@H]2Oc3ccc(NS(C)(=O)=O)cc3CC(=O)N([C@H](C)CO)C[C@H]2C)cc1	i	nt	nt	nt	i	i
O=C(CSc1ccccn1)Nc1nonc1[N+](=O)[O-]	i	68	i	69	i	nt
CCCCC[C@@H](C)N1C[C@H](COCc2ccccc2)Oc2cc(N3CC[C@@H](N(C)C)C3)ccc2S1(=O)=O	84.5	i	nt	i	i	i
COCCN(C(=O)COC(=O)/C=C/c1ccccc1Cl)c1c(N)n(Cc2ccccc2)c(=O)[nH]c1=O	i	i	i	i	i	i
CCCNC(=O)N1[C@H](C#N)[C@@H](c2ccccc2-c2ccccc2)[C@@H]1CO	i	nt	nt	nt	i	i
CCCCS(=O)(=O)N1CCCC(C(=O)Nc2ccc(Cl)cn2)C1 (stereo not given)	i	i	i	85.5	i	i
COc1ccc(NC(=O)Nc2ccc3c(c2)CC(=O)N([C@H](C)CO)C[C@H](C)[C@@H](CN(C)Cc2ccc(C(=O)Nc4ccccc4N)cc2)O3)cc1	i	nt	nt	nt	i	i
CC(C)Sc1nc(-c2ccccc2)cc(=O)[nH]1	nt	i	i	i	nt	nt
SMILES	PAX8 inh HTS	TROY signal inh	EBV LMP1 NFkB	TWEAK Fn14 block	LGR2 antag	EWS-Fli block
c1ccn2cc(-c3ccc4c(c3)OCCO4)nc2c1	i	i	56.5	78.2	90.6	54.1
COCC(=O)N1CC2(C1)[C@@H](c1ccc(-c3ccc(F)cc3)cc1)[C@H](CO)N2C(=O)C1CC1	i	nt	nt	nt	i	i
Cc1ccc(/C=N/Nc2ccc(C(=O)O)cc2)s1	75	i	70	i	90	67
O=C(CNC(=O)c1ccc(S(=O)(=O)N2CCCC2)cc1)N/N=C/c1ccccc1Cl	i	i	i	i	i	nt
C[C@@H]1CN([C@@H](C)CO)C(=O)c2cc(NS(=O)(=O)c3ccc(F)cc3)ccc2O[C@@H]1CN(C)Cc1ccc(C(F)(F)F)cc1	107	nt	nt	nt	i	75
COc1ccc(N=N/C(=C\O)C(=O)c2cccs2)cc1	i	i	i	68.9	i	i
O=C(NC1CC1)c1cccc2c1C(=O)c1ccc(N3CCC(Cc4ccccc4)CC3)cc1S2(=O)=O	i	i	i	63.5	i	i
CC(C)NC(=O)N1CC2(C1)[C@H](c1ccccc1)[C@H](CO)N2C(=O)c1ccccn1	i	nt	nt	nt	i	i
N=c1c2c(ncn1Cc1ccco1)Oc1c(ccc3ccccc13)C2c1ccccc1 (stereo not given)	i	i	i	56	i	nt
Cc1ccc(S(=O)(=O)N[C@H]2CC[C@H](CCNC(=O)Cc3ccccn3)O[C@@H]2CO)cc1	i	nt	nt	nt	i	i
Cc1ccc(S(=O)(=O)N2[C@@H](c3ccc(Br)cc3)C(C(=O)O)=CC[C@H]2c2ccc(Cl)c(Cl)c2)cc1	i	62	i	i	i	i
CCSc1n[nH]c2nc3c(c(=O)n12)C1(CCCCC1)Cc1ccccc1-3	i	52	i	i	i	i
CCS(=O)(=O)Nc1ccc2c(c1)C(=O)N(C)C[C@@H](OC)[C@H](C)CN(Cc1nccs1)[C@@H](C)CO2	nt	nt	nt	nt	i	i
COc1ccc(C2=Nn3c(nnc3-c3ccccc3F)SC2)cc1OC1CCCC1	i	i	55	i	i	i
CC1C(=O)Nc2ccc(S(=O)(=O)N3CCN(c4cccc(Cl)c4)CC3)cc2NC1=O (stereo not given)	i	i	i	i	i	i
CCOC(=O)c1ccc(NC(=O)Cn2ncc(Cl)c(Cl)c2=O)cc1	95	75	i	99	i	i
O=[N+]([O-])c1ccc(N=Nc2ncc[nH]2)cc1	74.3	i	i	85.4	i	62.6
O=C(Nc1ccccc1N1CCN(C(=O)c2ccccc2)CC1)c1ccc([N+](=O)[O-])o1	68	i	i	i	i	i
COc1ccccc1-c1ccc(C2[C@@H]3CN(S(=O)(=O)c4ccccc4)C[C@H]2N3)cc1 (stereo not given in full)	i	nt	nt	nt	i	53.3
c1ccc(-c2cc3n(c2)CCc2ccccc2-3)cc1	nt	i	i	83	66	nt
C[C@@H]1CCCCO[C@H](CN(C)CC2CC2)[C@@H](C)CN([C@H](C)CO)C(=O)c2cc(NC(=O)Nc3ccccc3)ccc2O1	i	nt	nt	nt	i	nt
COc1ccc(/C=C/C(=O)c2ccc3c4c(cccc24)CC3)cc1	i	i	i	i	nt	i
CCn1cc(/C=C(\NC(=O)c2ccc(C)cc2)C(=O)NCCCN2CCOCC2)c2ccccc21	i	i	i	i	i	i
NC(=S)N/N=C/c1coc2c(ccc3ccccc32)c1=O	i	i	i	51	i	nt
Cc1cc([N+](=O)[O-])nn1CCCC(=O)Nc1sc2c(c1C(N)=O)CCC(C)C2 (stereo not given)	97	i	i	i	i	i
COc1cc(SC)ccc1C(=O)Nc1ccccn1	i	i	i	56	i	i
O=C(C[C@H]1CC[C@H]2[C@@H](COC[C@H](O)CN2C(=O)Nc2ccc(Cl)c(Cl)c2)O1)NCc1ccc(Cl)cc1	70	nt	nt	nt	i	i
CCCCOC(=O)C1C2C=C[C@]3(CN(C(C)c4ccc(OC)cc4)C(=O)[C@H]13)O2 (stereo not given in full)	nt	nt	i	89	nt	nt
O=C(CCN1CCCCC1)NCC[C@H]1CC[C@@H](NS(=O)(=O)c2cccc(F)c2)[C@H](CO)O1	i	nt	nt	nt	i	i
C[C@H](CO)N1C[C@H](C)[C@H](CN(C)C(=O)[C@@H]2CCCN2C)OCc2ccccc2-c2c(n(C)c3ccccc23)C1=O	i	nt	nt	nt	i	i
